Measured values as given in the supplement of paper PMC11732987, “Enantioselective OTUD7B fragment discovery through chemoproteomics screening and high-throughput optimisation” (Communications Chemistry, 2025).

Key:
Test in all cases: log2 ratio of Biotin-Ahx-Ub-VS probe labelling (fragment/DMSO); higher = less target engagement (more negative = stronger competition), active = hit call of the paper (q ≤ 0.05, log2 ratio ≤ -1)
Details in all cases: compound concentration: 200 uM; treatment time: 3 h
USP19 = molecular target: T1, USP19 (UniProt O94966)
T1 sequence (whole entry): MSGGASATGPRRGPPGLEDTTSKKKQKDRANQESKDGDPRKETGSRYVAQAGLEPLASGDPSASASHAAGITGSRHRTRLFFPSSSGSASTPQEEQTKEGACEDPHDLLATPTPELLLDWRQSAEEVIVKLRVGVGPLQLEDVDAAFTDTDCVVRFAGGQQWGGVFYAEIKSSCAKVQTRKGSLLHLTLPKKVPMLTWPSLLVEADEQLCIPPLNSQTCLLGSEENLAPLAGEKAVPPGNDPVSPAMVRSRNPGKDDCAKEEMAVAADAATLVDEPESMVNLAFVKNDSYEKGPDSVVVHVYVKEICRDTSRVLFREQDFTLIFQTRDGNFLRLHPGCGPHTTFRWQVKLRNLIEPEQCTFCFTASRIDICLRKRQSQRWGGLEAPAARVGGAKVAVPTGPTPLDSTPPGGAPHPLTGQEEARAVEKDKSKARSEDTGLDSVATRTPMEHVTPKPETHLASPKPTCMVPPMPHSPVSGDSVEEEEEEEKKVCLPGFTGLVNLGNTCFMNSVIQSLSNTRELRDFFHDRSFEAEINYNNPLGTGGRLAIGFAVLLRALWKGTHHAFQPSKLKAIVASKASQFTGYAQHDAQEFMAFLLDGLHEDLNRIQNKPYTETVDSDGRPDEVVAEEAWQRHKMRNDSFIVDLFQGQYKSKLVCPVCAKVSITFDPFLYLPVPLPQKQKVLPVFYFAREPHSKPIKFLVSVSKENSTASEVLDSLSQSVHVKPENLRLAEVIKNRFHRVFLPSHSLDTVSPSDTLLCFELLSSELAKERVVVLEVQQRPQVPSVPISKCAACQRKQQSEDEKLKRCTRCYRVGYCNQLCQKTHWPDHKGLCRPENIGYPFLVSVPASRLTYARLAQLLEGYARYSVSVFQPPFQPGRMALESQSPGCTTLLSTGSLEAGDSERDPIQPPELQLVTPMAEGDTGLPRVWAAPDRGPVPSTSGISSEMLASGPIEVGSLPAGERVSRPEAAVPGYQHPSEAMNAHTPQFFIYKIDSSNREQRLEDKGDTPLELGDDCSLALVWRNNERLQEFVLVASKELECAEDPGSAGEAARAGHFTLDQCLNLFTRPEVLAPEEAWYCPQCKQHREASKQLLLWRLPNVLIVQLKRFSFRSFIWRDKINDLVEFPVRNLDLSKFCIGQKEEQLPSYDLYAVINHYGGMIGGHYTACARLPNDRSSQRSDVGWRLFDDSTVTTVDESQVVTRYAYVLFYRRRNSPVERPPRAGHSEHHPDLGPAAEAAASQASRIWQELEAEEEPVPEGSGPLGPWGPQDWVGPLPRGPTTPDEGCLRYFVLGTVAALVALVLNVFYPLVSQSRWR
Procedure, shortened: (§1)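 HEK293T lysate, 495 µg per sample in Tris/CHAPS/IGEPAL buffer with protease inhibitors, was treated in triplicate with fragment at 200 µM or vehicle for 3 h and then with Biotin-Ahx-Ub-VS at 0.5 µM final for 1 h. Labelled DUBs were NeutrAvidin-enriched, digested with LysC and trypsin, and run by diaPASEF LC-MS/MS. Spectronaut label-free quantities were global-median-normalised, and values are average log2 fragment/vehicle ratios by unpaired t-test on proteins with ≥2 unique peptides.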

USP22 = molecular target: T2, USP22 (UniProt Q9UPT9)
T2 sequence (whole entry): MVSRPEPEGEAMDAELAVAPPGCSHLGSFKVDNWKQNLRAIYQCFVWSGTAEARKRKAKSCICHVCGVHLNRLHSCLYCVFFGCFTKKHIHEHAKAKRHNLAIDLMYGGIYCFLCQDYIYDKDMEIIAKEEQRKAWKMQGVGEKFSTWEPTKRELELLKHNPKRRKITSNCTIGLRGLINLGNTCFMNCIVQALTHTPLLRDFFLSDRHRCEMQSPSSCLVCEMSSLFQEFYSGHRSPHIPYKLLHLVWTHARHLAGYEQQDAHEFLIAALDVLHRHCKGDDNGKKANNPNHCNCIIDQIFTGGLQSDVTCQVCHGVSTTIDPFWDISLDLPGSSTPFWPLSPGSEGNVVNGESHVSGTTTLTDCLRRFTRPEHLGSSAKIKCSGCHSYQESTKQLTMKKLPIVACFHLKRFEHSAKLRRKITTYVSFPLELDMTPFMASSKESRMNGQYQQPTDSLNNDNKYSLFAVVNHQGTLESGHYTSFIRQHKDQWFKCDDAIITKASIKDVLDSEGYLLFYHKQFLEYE
Procedure, shortened: as §1

USP24 = USP24 (UniProt Q9UPU5)
Procedure, shortened: as §1

USP25 = molecular target: T3, USP25 (UniProt Q9UHP3)
T3 sequence (whole entry): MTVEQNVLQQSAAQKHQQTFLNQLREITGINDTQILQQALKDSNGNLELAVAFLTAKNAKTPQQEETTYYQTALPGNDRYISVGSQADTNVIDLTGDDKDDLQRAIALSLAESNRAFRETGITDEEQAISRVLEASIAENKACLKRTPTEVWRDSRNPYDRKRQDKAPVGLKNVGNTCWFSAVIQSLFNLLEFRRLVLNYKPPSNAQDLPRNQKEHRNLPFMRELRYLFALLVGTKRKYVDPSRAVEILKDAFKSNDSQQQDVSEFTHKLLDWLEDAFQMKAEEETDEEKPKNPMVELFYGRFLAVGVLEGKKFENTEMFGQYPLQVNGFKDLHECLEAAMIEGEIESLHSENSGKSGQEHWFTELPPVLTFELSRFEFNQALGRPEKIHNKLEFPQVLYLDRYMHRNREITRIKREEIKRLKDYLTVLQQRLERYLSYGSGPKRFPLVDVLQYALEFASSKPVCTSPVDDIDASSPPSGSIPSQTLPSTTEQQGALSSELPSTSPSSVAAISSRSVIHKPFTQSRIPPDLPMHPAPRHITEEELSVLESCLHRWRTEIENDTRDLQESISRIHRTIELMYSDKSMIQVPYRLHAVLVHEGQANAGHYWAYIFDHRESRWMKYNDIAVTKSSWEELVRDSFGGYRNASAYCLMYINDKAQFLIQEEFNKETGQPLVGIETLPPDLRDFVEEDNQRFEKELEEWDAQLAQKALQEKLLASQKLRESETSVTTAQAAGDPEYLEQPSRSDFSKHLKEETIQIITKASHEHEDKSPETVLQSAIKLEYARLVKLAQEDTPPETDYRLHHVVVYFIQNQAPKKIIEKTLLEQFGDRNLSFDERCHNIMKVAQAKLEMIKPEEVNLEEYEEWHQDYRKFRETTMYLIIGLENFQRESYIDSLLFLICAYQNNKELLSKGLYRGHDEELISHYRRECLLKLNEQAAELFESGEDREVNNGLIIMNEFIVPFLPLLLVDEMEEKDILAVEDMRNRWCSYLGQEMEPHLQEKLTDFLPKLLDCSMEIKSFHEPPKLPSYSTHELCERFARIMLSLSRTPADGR
Procedure, shortened: as §1

USP28 = molecular target: T4, USP28 (UniProt Q96RU2)
T4 sequence (whole entry): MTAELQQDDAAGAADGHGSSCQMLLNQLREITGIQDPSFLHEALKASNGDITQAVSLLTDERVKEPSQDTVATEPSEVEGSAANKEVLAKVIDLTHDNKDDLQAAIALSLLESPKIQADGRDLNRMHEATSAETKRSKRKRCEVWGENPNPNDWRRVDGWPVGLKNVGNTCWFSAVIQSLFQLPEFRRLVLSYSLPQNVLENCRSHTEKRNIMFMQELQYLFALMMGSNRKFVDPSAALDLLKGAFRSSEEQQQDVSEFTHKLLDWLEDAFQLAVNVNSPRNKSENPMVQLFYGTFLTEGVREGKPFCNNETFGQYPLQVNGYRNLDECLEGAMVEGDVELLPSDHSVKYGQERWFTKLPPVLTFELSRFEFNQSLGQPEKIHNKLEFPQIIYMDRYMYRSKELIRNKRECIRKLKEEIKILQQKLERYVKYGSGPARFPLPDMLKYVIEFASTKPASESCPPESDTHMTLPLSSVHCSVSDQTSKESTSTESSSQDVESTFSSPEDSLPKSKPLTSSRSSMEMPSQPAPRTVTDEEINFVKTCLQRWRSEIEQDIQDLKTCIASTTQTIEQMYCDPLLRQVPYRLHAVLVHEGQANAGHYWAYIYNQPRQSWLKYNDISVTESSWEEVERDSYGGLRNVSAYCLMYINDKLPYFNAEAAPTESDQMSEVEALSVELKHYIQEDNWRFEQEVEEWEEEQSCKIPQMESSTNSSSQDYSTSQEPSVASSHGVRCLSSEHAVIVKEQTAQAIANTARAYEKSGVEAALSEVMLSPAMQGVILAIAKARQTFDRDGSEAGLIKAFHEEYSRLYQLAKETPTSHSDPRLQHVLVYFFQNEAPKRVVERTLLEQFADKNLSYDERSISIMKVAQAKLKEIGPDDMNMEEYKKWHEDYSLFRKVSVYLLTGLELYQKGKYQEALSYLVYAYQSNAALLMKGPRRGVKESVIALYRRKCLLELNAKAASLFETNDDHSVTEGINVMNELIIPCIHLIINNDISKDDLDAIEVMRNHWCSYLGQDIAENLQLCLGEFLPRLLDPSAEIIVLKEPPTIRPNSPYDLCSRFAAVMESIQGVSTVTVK
Procedure, shortened: as §1

Measured: log2 ratio of Biotin-Ahx-Ub-VS probe labelling

Chain of USP24 (Q9UPU5 whole entry): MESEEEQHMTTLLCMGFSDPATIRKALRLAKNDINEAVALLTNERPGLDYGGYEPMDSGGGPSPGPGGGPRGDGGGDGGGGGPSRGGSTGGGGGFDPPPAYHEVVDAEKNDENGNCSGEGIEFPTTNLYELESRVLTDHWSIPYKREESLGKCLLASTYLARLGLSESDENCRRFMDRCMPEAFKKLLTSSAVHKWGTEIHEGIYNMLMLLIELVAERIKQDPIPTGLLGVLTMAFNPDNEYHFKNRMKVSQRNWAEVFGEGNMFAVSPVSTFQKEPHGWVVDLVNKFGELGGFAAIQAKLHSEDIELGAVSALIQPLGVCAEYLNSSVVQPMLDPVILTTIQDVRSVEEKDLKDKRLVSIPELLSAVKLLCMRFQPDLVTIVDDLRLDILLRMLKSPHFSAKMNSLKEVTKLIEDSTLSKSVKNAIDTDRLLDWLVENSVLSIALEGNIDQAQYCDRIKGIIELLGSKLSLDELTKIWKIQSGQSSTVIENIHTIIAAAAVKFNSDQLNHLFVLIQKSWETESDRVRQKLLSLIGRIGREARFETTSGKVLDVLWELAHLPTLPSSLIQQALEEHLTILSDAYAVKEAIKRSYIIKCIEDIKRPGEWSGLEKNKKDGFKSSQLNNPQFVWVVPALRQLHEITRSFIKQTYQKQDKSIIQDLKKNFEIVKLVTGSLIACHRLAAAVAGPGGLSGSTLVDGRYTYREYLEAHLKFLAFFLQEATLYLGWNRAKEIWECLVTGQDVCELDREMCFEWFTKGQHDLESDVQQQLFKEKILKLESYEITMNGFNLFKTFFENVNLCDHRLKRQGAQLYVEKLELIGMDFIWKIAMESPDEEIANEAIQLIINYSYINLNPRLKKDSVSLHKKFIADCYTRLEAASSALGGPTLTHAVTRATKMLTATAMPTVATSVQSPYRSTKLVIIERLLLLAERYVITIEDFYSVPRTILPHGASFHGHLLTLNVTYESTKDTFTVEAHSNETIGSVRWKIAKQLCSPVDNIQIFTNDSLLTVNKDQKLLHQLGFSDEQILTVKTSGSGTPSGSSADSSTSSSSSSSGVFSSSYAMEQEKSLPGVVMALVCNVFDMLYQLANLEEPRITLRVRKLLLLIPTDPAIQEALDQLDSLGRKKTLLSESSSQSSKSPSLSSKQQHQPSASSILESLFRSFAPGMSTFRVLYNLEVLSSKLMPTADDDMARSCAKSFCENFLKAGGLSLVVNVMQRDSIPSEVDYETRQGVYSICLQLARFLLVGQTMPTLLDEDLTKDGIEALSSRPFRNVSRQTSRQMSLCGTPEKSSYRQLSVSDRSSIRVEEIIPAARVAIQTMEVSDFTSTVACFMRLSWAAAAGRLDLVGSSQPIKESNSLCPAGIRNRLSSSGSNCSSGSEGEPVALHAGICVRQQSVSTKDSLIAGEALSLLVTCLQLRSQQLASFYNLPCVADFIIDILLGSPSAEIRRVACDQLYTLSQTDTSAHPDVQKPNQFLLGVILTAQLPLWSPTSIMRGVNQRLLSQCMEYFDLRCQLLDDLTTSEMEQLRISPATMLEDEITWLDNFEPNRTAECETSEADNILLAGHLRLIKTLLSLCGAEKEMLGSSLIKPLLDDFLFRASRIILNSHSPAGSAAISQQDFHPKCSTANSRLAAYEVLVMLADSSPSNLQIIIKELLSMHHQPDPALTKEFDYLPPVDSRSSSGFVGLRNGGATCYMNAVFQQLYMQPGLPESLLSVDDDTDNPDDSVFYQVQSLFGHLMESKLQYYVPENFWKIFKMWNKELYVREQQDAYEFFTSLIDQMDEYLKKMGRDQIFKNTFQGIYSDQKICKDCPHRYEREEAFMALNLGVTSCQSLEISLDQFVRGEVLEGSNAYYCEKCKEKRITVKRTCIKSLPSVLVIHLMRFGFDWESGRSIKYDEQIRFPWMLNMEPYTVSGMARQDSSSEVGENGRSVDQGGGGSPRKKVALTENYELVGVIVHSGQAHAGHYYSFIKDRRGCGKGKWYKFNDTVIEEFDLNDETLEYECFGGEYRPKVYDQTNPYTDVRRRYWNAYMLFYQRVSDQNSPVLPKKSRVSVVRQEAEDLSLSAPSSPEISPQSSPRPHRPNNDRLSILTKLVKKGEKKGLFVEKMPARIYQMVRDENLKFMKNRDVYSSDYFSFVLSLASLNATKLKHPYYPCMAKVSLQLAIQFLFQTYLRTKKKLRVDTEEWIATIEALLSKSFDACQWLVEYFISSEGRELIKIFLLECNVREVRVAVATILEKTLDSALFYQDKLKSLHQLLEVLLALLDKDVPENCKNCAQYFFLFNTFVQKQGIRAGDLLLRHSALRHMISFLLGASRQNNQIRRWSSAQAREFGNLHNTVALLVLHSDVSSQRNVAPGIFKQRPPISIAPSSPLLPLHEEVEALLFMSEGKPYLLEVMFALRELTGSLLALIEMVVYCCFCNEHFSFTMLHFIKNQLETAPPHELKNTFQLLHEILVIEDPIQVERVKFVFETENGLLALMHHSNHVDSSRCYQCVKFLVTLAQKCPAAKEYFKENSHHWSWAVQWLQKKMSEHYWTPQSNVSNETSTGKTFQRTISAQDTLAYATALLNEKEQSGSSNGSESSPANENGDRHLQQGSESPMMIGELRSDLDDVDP

COCC[C@@H](NC(=O)CCl)c1ccccc1
inactive: USP19 -0.0952 | USP22 0.104 | USP24 -0.153 | USP25 -0.293 | USP28 -0.388
